“And” between values parts separate entries of the source, which are not always exact repeats. Identical values can stand only once. Records with an inconclusive call do not appear. Values without a mark were called inactive. The source made the active and inactive calls. Calls come from the whole dose curve; as a rule, active = well fitted inhibition curve with a large enough effect; inconclusive = small, poorly fitted or top-dose-only effect; inactive = flat fitted curve, though single readings scatter.

Test [1] can be described thus: Drug repurposing screens with cells derived from glioblastoma tumor samples (AID 1345199). Note: nearly all actives have a fitted effect of over 40% in size. The following applies: GBM patient neurospheres viability, ATP luminescence, 48 h. A digest of the protocol:
(§1)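 Four patient lines of CD133+ GBM neurospheres were screened at several concentrations; hits were retested in those lines plus three slower-growing GBM lines, using 48-hour treatment and ATP-based viability.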

The next test relates to astro (control astrocytes). Described as above. The following applies: viability, ATP luminescence, 48 h; series mostly up to 45.9 µM. A digest of the protocol:
as §1

[2] abbreviates: at 20 µM (top of the series), tumour line C.
The mark [3] stands for this setting: at 21.2 µM (top of the series), tumour line B.
Setting [4] is: at 21.2 µM (top of the series), tumour line D.
Setting [5] is: at 21.3 µM (top of the series), tumour line A.
The mark [6] stands for this setting: at 45.9 µM (top of the series), tumour line B.
The mark [7] stands for this setting: at 45.9 µM (top of the series), tumour line D.
The mark [8] stands for this setting: at 46 µM (top of the series), tumour line A.
The mark [9] stands for this setting: at 46.1 µM (top of the series), tumour line C.
% is set by controls: 0 for no effect and ±100 for the full control effect; potency is the fitted concentration of half-maximal effect.

For the compound `CCCC1C(=O)N2C(N(C)C)=Nc3ccc(C)cc3N2C1=O` (stereo not given), the activity, negative = cell killing in test [1] (setting [2]) is -0.417%; in test [1] (setting [3]), -20.8%; in test [1] (setting [4]), -11.9%; in test [1] (setting [5]), -28.1%. Also, in the test on astro, the Potency entry was “inactive”.
Consider `CC(C)[C@H](N)C(=O)OCC(CO)OCn1cnc2c(=O)[nH]c(N)nc21` (stereo not given in full), for which the activity, negative = cell killing was -16.2% in test [1] (setting [6]), -11.6% in test [1] (setting [7]), -27% in test [1] (setting [8]) and -25.2% in test [1] (setting [9]). Also, in the test on astro, the Potency result is “inactive”.
On the same counts, the results for `CC(=O)[O][Al][O]C(C)=O` are -5.15%, -14.6%, -26.4%, -11.8% and “inactive”.
Regarding `O=C1/C(=C\c2cccs2)CCC/C1=C\c1cccs1`, the activity, negative = cell killing is -19.7% in test [1] (setting [6]), -28.6% in test [1] (setting [7]) and -23.9% in test [1] (setting [9]). In test [1] (tumour line A), the Potency was 25.1 µM (active). For the same compound, the Potency entry with astro is “inactive”.
As for `CCCCCCCCCCCCCC(=O)OCC(COP(=O)([O-])OCC[N+](C)(C)C)OC(=O)CCCCCCCCCCCCC` (stereo not given), the activity, negative = cell killing in test [1] (setting [6]) was -7.07%; in test [1] (setting [7]), 3.06%; in test [1] (setting [8]), -21.5%; in test [1] (setting [9]) it was -13.4%. Moreover, the Potency result in the test on astro was “inactive”.
In the case of `CC(C)(O/N=C(\C(=O)N[C@@H]1C(=O)N2C(C(=O)[O-])=C(C[n+]3ccccc3)CS[C@H]12)c1csc(N)n1)C(=O)O`, the activity, negative = cell killing in test [1] (setting [2]) is -8.81%; in test [1] (setting [3]), -13.9%; in test [1] (setting [4]), 1.29%; in test [1] (setting [5]) it was -19.8%. The Potency entry in the test on astro is “inactive”.
Consider `CCOC(=O)Oc1c(OC)cc(C(=O)O[C@@H]2C[C@@H]3CN4CCc5c([nH]c6cc(OC)ccc56)[C@H]4C[C@@H]3[C@H](C(=O)OC)[C@H]2OC)cc1OC`, for which the activity, negative = cell killing was -3.41% in test [1] (setting [2]), -4.13% in test [1] (setting [3]) and -4.51% in test [1] (setting [4]). Further, in test [1] (tumour line A), the Potency is 5.62 µM (active). The Potency result with astro was “inactive”.
Consider `C[C@@H]1C/C=C/C=C/C=C/C=C/[C@H](O[C@@H]2O[C@H](C)[C@@H](O)[C@H](N)[C@@H]2O)C[C@@H]2O[C@](O)(C[C@@H](O)C[C@H]3O[C@@H]3/C=C/C(=O)O1)C[C@H](O)[C@H]2C(=O)O`, for which the activity, negative = cell killing in test [1] (setting [6]) was -13.9%; in test [1] (setting [7]), -5.09%; in test [1] (setting [8]), -20.3%; in test [1] (setting [9]), -13.5%. The Potency entry in the test on astro was “inactive”.
For `CO/N=C(\C(=O)N[C@@H]1C(=O)N2C(C(=O)O)=CCS[C@H]12)c1csc(N)n1`, the activity, negative = cell killing in test [1] (setting [6]) is -10.9%; in test [1] (setting [7]) it was -17.7%; in test [1] (setting [8]) it was -10.3%; in test [1] (setting [9]), -14%. Also, the Potency result in the test on astro is “inactive”.
Consider `CCOC(=O)c1cc(-c2ccccc2)nc2ccc(C)cc12`, for which the activity, negative = cell killing in test [1] (setting [6]) is -20.9%; in test [1] (setting [7]), 9.36%; in test [1] (setting [9]), -13.3%. Further, the Potency in test [1] (tumour line A) was 12.6 µM (active). In the test on astro, the Potency entry was “inactive”.
With `O=C(O)CCC/C=C\C[C@@H]1[C@@H](/C=C/[C@@H](O)COc2cccc(Cl)c2)[C@H](O)C[C@@H]1O`, the activity, negative = cell killing in test [1] (setting [6]) was -7.43%; in test [1] (setting [7]), 0.189%; in test [1] (setting [8]), -25.8%; in test [1] (setting [9]), -22.5%. For the same compound, in the test with astro, the Potency entry was “inactive”.
For `CC(=O)O[C@@H]1CC2CCC1(C)C2(C)C` (stereo not given in full), in that order: -4.03%, -12.8%, -12.3%, -4.87% and “inactive”.
For `COc1cc2c(cc1OC)[C@@H](Cc1cc(OC)c(OC)c(OC)c1)[N+](C)(CCCOC(=O)CC/C=C/CCC(=O)OCCC[N+]1(C)CCc3cc(OC)c(OC)cc3[C@H]1Cc1cc(OC)c(OC)c(OC)c1)CC2` (stereo not given in full), the activity, negative = cell killing is -17.7% and -2.67% in test [1] (setting [6]); -12.5% and -11.6% in test [1] (setting [7]); -22.5% in test [1] (setting [8]); -14.7% and -8.1% in test [1] (setting [9]). In the test on astro, the Potency result is “inactive”.
For the compound `O=C1[O][Bi][O]c2ccccc21`, the activity, negative = cell killing was -16% in test [1] (setting [6]), -27.4% in test [1] (setting [7]), -26.1% in test [1] (setting [8]) and -6.82% in test [1] (setting [9]). The Potency result with astro is “inactive”.
For `CC(C)(C)CC(C)(C)c1cc(Cc2cc(C(C)(C)CC(C)(C)C)cc(-n3nc4ccccc4n3)c2O)c(O)c(-n2nc3ccccc3n2)c1`, in that order: -3.94%, -1.11%, -36.5%, -23.5% and “inactive”.
On the same counts, the results for `O=C(O)[C@H]1CN(C/C=C/P(=O)(O)O)CCN1` are -1.77%, 1.08%, -25.5%, -5.57% and “inactive”.
On the same counts, the results for `CN[C@@H]1[C@@H](O)[C@@H](O[C@@H]2[C@@H](O)[C@H](O[C@H]3O[C@H](CN)[C@@H](O)[C@H](O)[C@H]3O)[C@@H](N)C[C@H]2NC(=O)C(O)CN)OC[C@]1(C)O` (stereo not given in full) are -11%, -1.91%, 4.63%, 1.73% and “inactive”.
Turning to `O=P(O)(O)CP(=O)(O)O`, the activity, negative = cell killing in test [1] (setting [6]) is -7.32%; in test [1] (setting [7]), -1.92%; in test [1] (setting [8]), -22%; in test [1] (setting [9]), -17.6%. In the test with astro, the Potency result is “inactive”.
On to `C=O`, for which the activity, negative = cell killing in test [1] (setting [6]) was -5.16%; in test [1] (setting [7]) it was -12.4%; in test [1] (setting [8]) it was -10.6%; in test [1] (setting [9]), 0.841%. Moreover, in the test on astro, the Potency result was “inactive”.

Values taken from PubChem BioAssay (NCATS).
